# Bioassay records: PubChem, several laboratories
# MEKK3 PB1 HTS: modulators (inhibitors or enhancers) of MEK5 binding to human MEKK3 PB1 domain. actives 1.4% (n = 290,000). AID 1529. bead-based flow cytometry, Alexa488-MEK5 binding to MEKK3; actives lie on both sides; 0 = blocked by unlabeled MEK5, 100 = vehicle. binding response (% of control), % at 10 µM. Q99759;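 active means binding response more than 3 SD above or below the average of its plate-row segment, actives on both sides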;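 further: Alexa488 bead fluorescence after subtracting the streptavidin-only scavenger bead signal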
# MEKK2wt PB1 HTS: raises or lowers MEK5 binding to wildtype human MEKK2 PB1 domain | actives 1.1% (n = 290,000) | binding response (% of control), % at 10 µM | AID 1531 | bead flow cytometry, Alexa488-MEK5 binding to MEKK2 WT; actives lie on both sides; in the data active means binding response below about 67% or above about 130%
# MEKK2 mut-MEK5: signal of MEK5 binding to mutant human MEKK2 PB1 domain; percent response, % at 10 µM; actives 0.35% (n = 290,000); bead flow cytometry, Alexa488-MEK5 binding to MEKK2 mutant; in the data active means percent response above about 24%, passing the limit was not always enough
# CRFR2-BP ag: CRF-BP/CRF-R2 complex agonism; HEK293 CRF-R2/CRF-BP, calcium dye fluorescence (FLIPR); percent of saturating CRF peptide response; AID 588473; actives 0.46% (n = 350,000); activation, % at 13.2 µM;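 active means activation of at least 50%, plus an integration ratio under a set limit after plate pattern correction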;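 further: plate controls were neutral control wells without compound for no effect and CRF at EC100 for full effect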
# CRFR2-BP antag: CRF-BP/CRF-R2 complex antagonism; HEK293 CRF-R2/CRF-BP, CRF-induced calcium fluorescence; actives 0.59% (n = 350,000); AID 588475; inhibition, % at 11.8 µM;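 active means inhibition of the ligand-induced calcium signal above about 50% at the single tested concentration, limit read from the data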
# ABCB6 inh MLPCN: inhibitors of human ABC transporter ABCB6; fluorescence ratio to DMSO, % at 10 µM; actives 0.19% (n = 360,000); K562-ABCB6 porphyrin accumulation, flow cytometry, 1 h; stronger effect = lower value; Q9NP58;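 active means fluorescence ratio to DMSO below 75%, the collection mean minus 3 SD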;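 further: signal is porphyrin accumulated inside mitochondria; 100% equals median channel fluorescence of DMSO control wells; lower ratio means ABCB6 inhibition with less porphyrin fluorescence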
# Target sequence (Q9NP58 whole entry, looked up): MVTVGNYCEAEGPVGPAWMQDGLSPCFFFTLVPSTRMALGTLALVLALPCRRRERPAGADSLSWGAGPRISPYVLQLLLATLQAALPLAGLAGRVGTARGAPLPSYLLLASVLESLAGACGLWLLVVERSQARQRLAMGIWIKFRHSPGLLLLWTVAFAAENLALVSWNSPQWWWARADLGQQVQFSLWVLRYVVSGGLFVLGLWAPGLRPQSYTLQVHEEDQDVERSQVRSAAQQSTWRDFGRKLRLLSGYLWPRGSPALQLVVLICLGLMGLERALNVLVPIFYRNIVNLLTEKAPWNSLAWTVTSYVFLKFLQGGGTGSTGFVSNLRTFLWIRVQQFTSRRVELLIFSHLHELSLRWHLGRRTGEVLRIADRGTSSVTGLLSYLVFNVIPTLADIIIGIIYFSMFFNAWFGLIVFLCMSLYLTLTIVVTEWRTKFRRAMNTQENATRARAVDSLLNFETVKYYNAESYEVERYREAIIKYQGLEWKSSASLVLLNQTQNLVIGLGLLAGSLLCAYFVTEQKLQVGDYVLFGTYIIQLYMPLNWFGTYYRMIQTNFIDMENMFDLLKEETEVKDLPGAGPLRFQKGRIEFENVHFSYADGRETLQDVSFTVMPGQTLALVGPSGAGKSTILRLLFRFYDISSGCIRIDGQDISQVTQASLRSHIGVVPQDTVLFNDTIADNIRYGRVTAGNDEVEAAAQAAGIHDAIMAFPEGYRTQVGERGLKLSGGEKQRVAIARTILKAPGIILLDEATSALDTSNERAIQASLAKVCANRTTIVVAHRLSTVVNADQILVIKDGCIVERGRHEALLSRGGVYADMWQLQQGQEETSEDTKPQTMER
# MEKK2wt confirm: raises or lowers MEK5 binding to wildtype human MEKK2, retest; bead flow cytometry, Alexa488-MEK5 binding to MEKK2 WT; actives lie on both sides; shares compounds with MEKK3 PB1 HTS; AID 1892; binding response (% of control), % at 10 µM; actives 2.4% (n = 5,900); in the data active means binding response below about 16% or above about 210%; inactive means in between
# MEKK2mut confirm: signal of MEK5 binding to mutant human MEKK2, retest; percent response, % at 10 µM; actives 2% (n = 5,900); shares compounds with MEKK3 PB1 HTS; bead flow cytometry, Alexa488-MEK5 binding to MEKK2 mutant; AID 1893; in the data active means percent response mostly above about 71%, no sharp cut-off; inactive means mostly below about 38%;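 further: higher means compound restores mutant binding toward wildtype level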
# MEKK3-MEK5 inh: MEKK3-MEK5 PB1 inhibition, single concentration confirmation; shares compounds with MEKK3 PB1 HTS; bead flow cytometry, Alexa488-MEK5 binding to MEKK3; stronger effect = lower value; binding response (% of control), % at 10 µM; actives 1.8% (n = 5,900); AID 1894;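 active means binding response below 72% of control, or above a set upper limit, though filed actives all read lower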;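 further: 100% = DMSO only wells and 0% = binding blocked by excess unlabeled MEK5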
# * marks the source's active call; other numbers are inactive results; · = no result given; [ ] = remark or other dose. In the library only some 2.9% were active in any assay of this set; here they are far more common.
SMILES,MEKK3 PB1 HTS,MEKK2wt PB1 HTS,MEKK2 mut-MEK5,CRFR2-BP ag,CRFR2-BP antag,ABCB6 inh MLPCN,MEKK2wt confirm,MEKK2mut confirm,MEKK3-MEK5 inh
COc1ccccc1CC(=O)N1CCC(CCC(=O)NC2CC2)CC1,102.0,101.0,-2.0,0.6,-10.8,100.0,·,·,·
O=S(=O)(Nc1ccc2c(c1)OCO2)c1cccs1,132.0*,128.0,8.0,-1.2,-5.8,100.0,104.0,3.0,108.0
O=C(Nc1ccc(Cl)c(Cl)c1)N1N=CCC1c1ccccc1 (stereo not given),133.0*,116.0,0.0,2.2,-5.7,95.0,100.0,0.0,101.0
CCN(CCCNC(=O)Cn1ncc2c([nH]c3ccc(C)cc32)c1=O)c1ccccc1,102.0,102.0,0.0,-0.2,7.0,89.0,·,·,·
CCOC(=O)c1sc(-c2cccc(C(F)(F)F)c2)nc1O,102.0,98.0,2.0,5.7,-1.3,98.0,·,·,·
CCCNCC1C(Oc2ccc(Cl)cc2Cl)C(=O)N1c1cccc(C)c1C (stereo not given),136.0*,135.0,4.0,-1.3,-29.6,103.0,128.0,12.0,98.0
CNC[C@H](Cc1ccccc1)NC[C@@H](Cc1cccc2ccccc12)NCCc1ccc(C)cc1,121.0,364.0*,120.0*,13.4,-26.5,100.0,255.0*,100.0*,116.0
COCCOC(=O)c1c(C)oc2ccc(NS(=O)(=O)c3ccc(C)cc3)cc12,135.0*,119.0,29.0,-1.2,5.8,99.0,102.0,4.0,105.0
CC(=O)Nc1ccc(Nc2c3c4c(cccc4n(C)c2=O)C(=O)c2ccccc2-3)cc1,83.0,90.0,-5.0,31.2,-17.6,95.0,·,·,·
O=C(CSc1nc2nc3c(cc2c(=O)n1-c1ccccc1)CCCC3)Nc1cccc2ccccc12,113.0,101.0,0.0,1.8,-10.4,104.0,·,·,·
Cn1c(=O)c2c(ncn2CC(=O)N2CCN(C(=O)c3ccco3)CC2)n(C)c1=O,85.0,50.0*[inhibitor],-9.0,0.9,-2.4,99.0,107.0,8.0,109.0
CCOC(=O)c1c(CSc2nc(C)cc(C)c2C#N)n(C)c2cc(Br)c(OC(C)=O)cc12,101.0,96.0,1.0,0.5,11.1,88.0,·,·,·
CC(C)OC(=O)NC(Nc1ccccc1C(=O)O)(C(F)(F)F)C(F)(F)F,132.0*,134.0,29.0,-1.8,5.2,101.0,101.0,1.0,100.0
COC(=O)c1ccc2c(c1)C(C)(C)C(/C=C/c1ccc(OC)c(OC)c1OC)=[N+]2C,106.0,107.0,4.0,2.9,28.0,202.0,·,·,·
COc1ccccc1NC(=S)NC(NC(=O)c1ccco1)C(Cl)(Cl)Cl (stereo not given),129.0*,100.0,0.0,2.5,1.6,96.0,101.0,2.0,105.0
NCC(O)COCCC12CC3CC(CC(C3)C1)C2 (stereo not given),105.0,120.0,17.0,-1.2,-40.2,89.0,·,·,·
CC(C(=O)c1ccc(-c2ccccc2)cc1)[n+]1cccc(NC(=O)c2ccccc2)c1 (stereo not given),108.0,224.0*,62.0*,-1.4,1.6,96.0,195.0,51.0,106.0
CC(C)NCC(O)Cn1c2c(c3ccccc31)CCc1c-2cnn1-c1ccccc1 (stereo not given),110.0,176.0*,30.0*,-0.2,-0.1,97.0,149.0,25.0,106.0
COc1cc(OC)cc(C(=O)Nc2ccccc2-c2nnn(CC(=O)Nc3cc(C)on3)n2)c1,100.0,97.0,5.0,5.4,7.3,100.0,·,·,·
CCC(C(=O)N1CCOCC1)n1nc(C)c2sc3ccccc3c2c1=O (stereo not given),99.0,102.0,3.0,10.3,3.7,100.0,·,·,·
CCOC(=O)/C(C#N)=C/Nc1ccccc1OC,2.0*[inhibitor],2.0*[inhibitor],-16.0,-1.2,-13.1,92.0,106.0,9.0,105.0
Cc1cc(NC(=O)CCC(=O)N(c2ccccc2)C(C(=O)NC2CCCC2)c2ccccc2)no1 (stereo not given),113.0,101.0,27.0*,-2.3,6.8,92.0,100.0,1.0,104.0
O=C(c1ccc2snnc2c1)N1CCN(c2ccccc2)CC1,129.0*,131.0,8.0,-2.5,-1.8,101.0,92.0,-8.0,95.0
CC(C)c1nc2ccc(Br)cn2c1NC1CCCC1,129.0*,123.0,49.0,-0.8,8.7,98.0,99.0,-2.0,100.0
CC(C)(C)C(=O)NCc1ccc(C(=O)CSc2nnc3n2CCCCC3)s1,·,·,·,1.9,-4.0,98.0,·,·,·
SMILES,MEKK3 PB1 HTS,MEKK2wt PB1 HTS,MEKK2 mut-MEK5,CRFR2-BP ag,CRFR2-BP antag,ABCB6 inh MLPCN,MEKK2wt confirm,MEKK2mut confirm,MEKK3-MEK5 inh
NCCSc1c(-c2ccccc2)[nH]c2ccccc12,118.0,146.0*,25.0*,-3.2,-6.2,95.0,141.0,35.0,109.0
O=C(CSc1nc2ccccc2s1)N1N=C(c2cccs2)CC1c1ccc(F)cc1 (stereo not given),73.0*[inhibitor],95.0,-1.0,8.8,-35.9,98.0,95.0,-7.0,98.0
O=C1c2ccc(-c3ccc4c(c3)C(=O)N(CCCO)C4=O)cc2C(=O)N1CCCO,79.0,82.0,-12.0,-1.9,-0.2,95.0,·,·,·
COc1ccccc1C(=O)C1CCCN(C(=O)c2cccc(Cn3cccn3)c2)C1 (stereo not given),111.0,112.0,9.0,0.9,5.8,102.0,·,·,·
CCC(C)NS(=O)(=O)c1ccc(S(=O)(=O)N(CCc2ccc(OC)c(OC)c2)Cc2cccs2)cc1 (stereo not given),147.0*,107.0,-1.0,11.8,-14.3,87.0,99.0,-2.0,102.0
Cc1c(CNC2CCC(C)CC2)c(C(=O)O)c(C)n1Cc1ccccc1 (stereo not given),140.0*,111.0,1.0,-0.5,-19.8,90.0,109.0,8.0,106.0
O=C(Nc1cccc(-c2cccc(Cl)c2)c1)C1CCN(Cc2ccccn2)CC1,110.0,140.0*,23.0,-2.9,-6.7,112.0,195.0,61.0,110.0
Cc1ccc(C(=O)Nc2ccncc2)c(C)c1,107.0,104.0,2.0,0.1,-2.6,100.0,·,·,·
O=C(c1ccc(F)cc1)N1CCN2C(=O)c3ccccc3C12c1ccccc1 (stereo not given),60.0*[inhibitor],66.0,-38.0,-0.2,-11.1,102.0,103.0,-2.0,101.0
CC1(OC(=O)CCc2ccccc2)C(=O)C=C2C=C(c3ccc(C#N)cc3)N(CCN3CCOCC3)C=C2C1=O (stereo not given),117.0,138.0*,2.0,-0.4,2.6,100.0,104.0,1.0,101.0
O=C(CC1CCCC1)Nc1cccc(Br)c1,100.0,94.0,1.0,-1.1,-18.6,98.0,·,·,·
